Only some compounds are listed: those with a hit (about 1.1% of all), similar ones and a draw of the others.
HTR5A ag ctr – HTR5A agonists in luminescence cell assay, primary screen, counter-screen for OPRM1-OPRD1 heterodimer agonist project, full-deck HTS; 5-hydroxytryptamine receptor 5A (Homo sapiens), P47898; cell-based; activation, % at 9.3 µM; 340,000 compounds, 0.61% hits; in the data active means activation mostly above about 9.5%, no sharp cut-off; inactive means mostly below about 7.6%;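 further: 0% = cells with vehicle only and 100% = reference agonist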
Target sequence (P47898 whole entry, looked up): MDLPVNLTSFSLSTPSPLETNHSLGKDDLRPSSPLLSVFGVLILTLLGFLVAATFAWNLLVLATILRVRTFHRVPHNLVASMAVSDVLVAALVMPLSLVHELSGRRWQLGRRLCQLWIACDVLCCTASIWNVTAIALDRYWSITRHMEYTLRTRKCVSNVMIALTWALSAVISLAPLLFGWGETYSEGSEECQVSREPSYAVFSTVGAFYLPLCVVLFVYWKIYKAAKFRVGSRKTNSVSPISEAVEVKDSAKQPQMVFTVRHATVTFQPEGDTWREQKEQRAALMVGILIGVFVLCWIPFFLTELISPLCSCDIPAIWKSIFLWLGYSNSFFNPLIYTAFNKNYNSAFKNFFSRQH
MOR-DOR ag-1 – agonists of OPRM1-OPRD1 heterodimerization, primary screen, cell-based, luminescence; Mu-type opioid receptor (Homo sapiens) + Delta-type opioid receptor (Homo sapiens), …; cells; activation, % at 9.3 µM; 340,000 compounds, 0.3% hits; AID 504326, 2011;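 further: 0% = vehicle-treated cells and 100% = reference agonist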
HTR5A inv ag – HTR5A inverse agonists in luminescence cell assay, primary screen, counter-screen for OPRM1-OPRD1 heterodimer inverse agonist project, full-deck HTS; HTR5A cell line, inverse agonism; inhibition, % at 9.3 µM; 340,000 compounds, 0.083% hits; in the data active means inhibition mostly above about 23%, no sharp cut-off; inactive means mostly below about 18%;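 further: 0% = cells with DMSO and 100% = no-cell wells with DMSO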
OPRM1-OPRD1 inv – inverse agonists of MOR-DOR heterodimerization, primary screen, cell-based, luminescence; Mu-type opioid receptor (Homo sapiens) + Delta-type opioid receptor (Homo sapiens), …; cell-based MOR-DOR heterodimer luminescence, inverse agonism; inhibition, % at 9.3 µM; 340,000 compounds, 0.21% hits; AID 504357, 2011; in the data active means inhibition above about 22%, passing the limit was not always enough;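 further: 0% = cells with DMSO and 100% = wells without cells with DMSO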
A1 inh – caspase 3/7 activation in MEF A1-2A-BIM cells, primary screen, A1 inhibitor project, cell-based, luminescence, HTS; 330,000 compounds, 0.066% hits; caspase activation, % (no concentration beside the values); Caspase-Glo 3/7 luminescence, 3 h; percent of clofoctol response, vehicle zero; AID 2462, 2010;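 active means over half of replicate activation scores above 10%, or exactly half above 10 with the replicate mean above 10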
MOR-DOR ag-2 – OPRM1-OPRD1 heterodimerization promoters, counter-screen for HTR5A agonist project, cell-based, luminescence; shares compounds with HTR5A ag ctr; 800 compounds, 13% hits; activation, % at 9.3 µM; U2OS counter-screen cells, complementation luminescence, 3 h; AID 504913, 2011
HTR5A ag confirm – HTR5A agonists, retest of hits, confirmation, cell-based, luminescence; shares compounds with HTR5A ag ctr; HTR5A agonist cell assay; activation, % at 9.3 µM; 800 compounds, 17% hits; AID 504915, 2011; in the data active means activation above about 17%;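 further: 0% = cells with vehicle only and 100% = full reference agonist response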
An asterisk follows results filed as active; nt = no result shown. Unless noted, no stated cut-off is given here; in the data, active means activation above about 18%; inactive means the rest.

SMILES	HTR5A ag ctr	MOR-DOR ag-1	HTR5A inv ag	OPRM1-OPRD1 inv	A1 inh	MOR-DOR ag-2	HTR5A ag confirm
Cc1ccc(NC(=O)C2CCN(S(C)(=O)=O)CC2)cc1C	1	-1	6	6	0	nt	nt
Cc1coc2cc3oc(=O)c(CCC(=O)N4C[C@H]5C[C@@H](C4)c4cccc(=O)n4C5)c(C)c3cc12	26*	-2	-10	10	-1	1	51*
CCCCOc1ccc(C(=O)N/C(=C\c2cccc([N+](=O)[O-])c2)C(=O)OC(C)C)cc1	16*	5	8	-21	1	1	2
COc1ccc(Cc2nc(-c3ccc(-n4cccc4)cc3)no2)cc1	2	1	-6	-4	0	nt	nt
Cc1ccc(CNC(=O)C2CCC(=O)N2Cc2ccccc2Cl)cc1 (centres undefined)	0	-2	1	7	1	nt	nt
CC(NC(=O)c1ccc2ccccc2n1)c1ccccc1 (centres undefined)	5	0	-53	-2	0	nt	nt
Cc1cccc(NC(=S)N/N=C2/CCCCc3ccccc32)c1	-12	-3	43	16	0	nt	nt
CCn1ccc(C(=O)N2CCN(c3ncccn3)CC2)n1	2	-1	-2	7	1	nt	nt
CC(C)(C)c1ccc(Oc2ccc(NC(=O)c3ccco3)cn2)cc1	16*	6	16	-32	2	28*	-2
CN(CC(=O)Nc1ccc(Cl)c(C(F)(F)F)c1)C(=O)c1ccc2c(c1)NC(=O)CS2	16*	0	-24	2	0	-1	-1
O=C(NCc1ccco1)c1cc(C(=O)C2CC2)c[nH]1	17*	-2	-44	8	0	0	6
Cc1cc(C)c(C(=O)CC2(O)C(=O)Nc3ccccc32)cc1C (centres undefined)	-9	0	22	2	0	nt	nt
C=CCN1CCc2c(cc(O)c(O)c2Cl)C(c2ccccc2)C1 (centres undefined)	26*	5	-92	-27	1	1	4
Cc1ccc(SCC(=O)OCC(=O)N(C)CC(=O)Nc2ccccc2Cl)cc1C	-4	0	2	-1	0	nt	nt
Cc1ccccc1-c1cc(C(=O)Nc2sc(C)c(C)c2C(N)=O)c2ccccc2n1	17*	-1	-45	5	0	5	-2
CCOC(=O)N1CCN(C(c2ccc(C)cc2)c2sc3nc(C)nn3c2O)CC1 (centres undefined)	-4	-2	-12	11	1	nt	nt
Cc1cccc(N=C2CSC(=O)N2)c1	2	-3	-4	16	0	nt	nt
O=C(NNC(=S)Nc1ccccc1)c1cccc(Br)c1	18*	-4	-45	24	-1	-1	4
Cc1ccccc1C(=O)c1cccn1CC(=O)NCc1ccc2c(c1)OCO2	17*	1	-44	-7	-1	3	24*
COc1cccc(S(=O)(=O)NCc2ccc(C(=O)Nc3cccc(Cl)c3)cc2)c1	19*	6	-46	-27	0	-3	-1
O=C1OC(c2ccccc2)(c2ccc(O)cc2)c2ccccc21 (centres undefined)	22*	1	-87	-3	nt	2	12
COc1ccc(NC(=S)N/N=C2\CC(C)(C)Oc3ccc(OC)cc32)cc1	19*	1	-67	-7	1	8	9
CS(=O)(=O)C1=C(O)C(=O)N(CCCC(=O)O)C1c1ccccc1F (centres undefined)	16*	0	-43	1	0	0	7
CCOC(=O)C1=C(C)NC(SC)=C(C#N)C1CC(C)C (centres undefined)	2	2	17	-12	1	nt	nt
O=C(OCCC12CC3CC(CC(C3)C1)C2)c1ccc(NCc2cc(O)ccc2O)cc1	15*	3	-58	-14	nt	6	6
SMILES	HTR5A ag ctr	MOR-DOR ag-1	HTR5A inv ag	OPRM1-OPRD1 inv	A1 inh	MOR-DOR ag-2	HTR5A ag confirm
CC1(C)CNc2cc(N)ccc2S1	8	4	9	-20	0	nt	nt
Cc1[nH]nc(-c2ccc(OCc3cnn(-c4ccccc4)c3)c(C)c2O)c1Oc1ccccc1	22*	14	-27	-64	0	19*	10
C=CCOc1ccc(/C=C/C(=O)OCc2csc(CC(=O)Nc3ccccc3C)n2)cc1	20*	4	-50	-16	-1	33*	7
Cc1ccc(-n2ncc3c(NCc4ccc5c(c4)OCO5)ncnc32)c(C)c1	15*	1	-10	-7	1	1	3
Cc1ccc(Oc2nnc(-c3ccccc3)cc2C#N)cc1	18*	6	-26	-25	0	6	4
COc1ccc(C(C)(C)C)cc1NC(=O)c1ccc2ncsc2c1	16*	2	-8	-14	2	13	7
CC(C)(C)C1=CC(=Nc2ccccc2N)C=C(C(C)(C)C)C1=O	3	-4	-8	26	0	nt	nt
CN(C)c1ccc(S(=O)(=O)c2ccc(Cl)cc2)cc1	16*	5	24	-29	0	2	2
C=CCn1c(N)c(C(=O)Nc2cccc(C)c2)c2nc3ccccc3nc21	5	-1	-13	4	0	nt	nt
COc1ccc(C)cc1NC(=O)COC(=O)c1ccc2c(c1)OCCO2	19*	9	-47	-36	-1	-1	0
COc1ccc(OC)c(NC(=O)c2cc(OC(C)=O)cc(C(=O)Nc3cc(OC)ccc3OC)c2)c1	18*	3	-68	-14	0	0	-4
O=C(CCC(=O)OCC(=O)c1ccc([N+](=O)[O-])cc1)Nc1ccccc1Cl	0	-4	-17	24	0	nt	nt
Fc1cccc(Cl)c1CSC1=NCCS1	2	2	-12	-17	0	nt	nt
CCc1ccc(C2NC(=S)NC3=C2C(=O)N(c2ccccc2OC)C(c2ccc(CC)cc2)N3)cc1 (centres undefined)	22*	4	-17	-28	0	8	0
CC1=NNC(=O)/C1=C\c1cn(-c2ccccc2)nc1-c1ccc(Cl)cc1	23*	5	-75	-27	41*	-2	-5
Cc1nn(-c2ccccc2)c(Cl)c1C(=O)NCC(C)C	-5	-3	10	16	0	nt	nt
